PubChem BioAssay (NCI)
Values joined by “and” are separate entries in the source; they are usually repeats but may differ in a detail not shown here. Identical values can stand only once. The panel holds about 79,000 compounds, 15% with a hit somewhere; the sample as a whole holds those more often. Values without a mark were called inactive. Active and inactive are the calls of the source. Rule as the data show it: active = growth inhibition above about 70%; inactive = the rest.

Assay: NCI Yeast Anticancer Drug Screen. Data for the wt2 strain (AID 169);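 also: 0% = growth of vehicle-treated yeast cultures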
Conditions: S. cerevisiae wt2 strain growth inhibition, stronger effect = higher value
Experimental: Growth inhibition of yeast strains with defined genetic alterations is measured as a screen for potential anti-cancer activity. Selected strains with alterations in DNA damage repair or cell cycle control were exposed to compounds and growth inhibition was measured relative to vehicle treated controls. The strain used in this assay is wt2

SMILES	growth inhibition (at 1.2 µM)	growth inhibition (at 3.7 µM)	growth inhibition (at 11.0 µM)	growth inhibition (at 33.0 µM)	growth inhibition (at 100.0 µM)
CC[C@@]1(O)C(=O)OCc2c1cc1n(c2=O)Cc2cc3c(NC(=O)CN)cccc3nc2-1	-1%	1%	0%	-1%	0%
CN(C)CCSC1=Nc2ccc(Cl)cc2C(c2ccccc2Cl)=NC1	-3%	-3%	-8%	-6%	63%
CNC(=O)OCC1C2=C(C(=O)C(C)=C(N)C2=O)N2CC3C(N3C)C12OC (stereo not given)	-33%	-40%	-39%	-5%	21%
COc1ccc([N+]2=NC(c3ccc([N+](=O)[O-])cc3)=NN(c3ccccc3)C2)cc1	0% and 1%	-1%	-2%	27% and 7%	93% (active)
CCN(CCCl)c1cc(CN(C)C)cc(NC(=O)c2ccc(C(=O)Nc3cc(CN(C)C)cc(N(CC)CCCl)c3)cc2)c1	-12%	-19%	-16%	3%	89% (active)
CCOC(=O)C1([Se]c2ccccc2)CCCC1=O (stereo not given)	2%	21%	22%	49%	88% (active)
OC1(c2ccccc2)CC2CCC(C1)N2CCCC(O)(c1ccccc1)c1ccccc1 (stereo not given)	-1%	-1%	1%	17%	80% (active)
Oc1c(Br)cc(Br)cc1Br	-8%	-9%	-8%	26%	84% (active)
